Assay results from publication PMC4336329 (PLoS ONE, 2015).
Among all 310,000 compounds or so, about 14,000 (4.5%) showed an effect of 50% or more. The effect is printed as a negative number. Many of the other results were omitted from the sample, so strong results are more common in it than they were.

target: human ether-à-go-go-related gene (hERG) potassium channel (human, UniProt Q12809); experiment: primary screen, population patch clamp on CHO cells stably expressing hERG; higher = less effect of the substance
Sequence (Q12809 whole entry, looked up): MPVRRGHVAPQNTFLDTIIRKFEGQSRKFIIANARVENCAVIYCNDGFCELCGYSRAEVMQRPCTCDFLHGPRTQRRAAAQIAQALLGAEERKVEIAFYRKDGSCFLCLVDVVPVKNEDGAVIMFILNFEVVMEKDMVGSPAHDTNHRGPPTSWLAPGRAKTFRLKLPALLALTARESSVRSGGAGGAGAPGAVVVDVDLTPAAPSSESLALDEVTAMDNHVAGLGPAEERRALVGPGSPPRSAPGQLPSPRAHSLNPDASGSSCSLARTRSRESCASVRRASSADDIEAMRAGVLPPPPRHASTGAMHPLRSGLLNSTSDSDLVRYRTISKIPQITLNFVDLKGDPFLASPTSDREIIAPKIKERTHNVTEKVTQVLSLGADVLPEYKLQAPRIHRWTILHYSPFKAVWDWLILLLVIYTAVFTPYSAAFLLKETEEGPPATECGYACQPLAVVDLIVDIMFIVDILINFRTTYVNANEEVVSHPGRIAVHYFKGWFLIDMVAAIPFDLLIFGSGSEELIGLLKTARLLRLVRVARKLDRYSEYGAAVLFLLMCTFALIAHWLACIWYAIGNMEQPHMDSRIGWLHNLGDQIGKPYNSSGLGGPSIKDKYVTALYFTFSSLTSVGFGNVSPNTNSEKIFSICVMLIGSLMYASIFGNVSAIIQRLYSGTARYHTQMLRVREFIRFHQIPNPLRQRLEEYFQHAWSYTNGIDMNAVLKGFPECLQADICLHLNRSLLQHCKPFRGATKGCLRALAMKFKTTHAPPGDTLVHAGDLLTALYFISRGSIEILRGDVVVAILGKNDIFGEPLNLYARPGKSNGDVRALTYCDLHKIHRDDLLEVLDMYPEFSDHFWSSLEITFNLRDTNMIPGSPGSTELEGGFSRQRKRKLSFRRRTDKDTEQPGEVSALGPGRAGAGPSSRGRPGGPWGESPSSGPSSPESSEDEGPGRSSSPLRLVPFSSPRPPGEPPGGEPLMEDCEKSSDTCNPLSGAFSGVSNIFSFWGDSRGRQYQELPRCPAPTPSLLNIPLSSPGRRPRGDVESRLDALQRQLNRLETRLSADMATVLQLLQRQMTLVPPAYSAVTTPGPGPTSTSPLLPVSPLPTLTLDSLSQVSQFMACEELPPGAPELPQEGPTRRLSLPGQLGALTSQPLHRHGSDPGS
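Also: peak tail current of the secondary pulse compared with the same well before compound.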

Compound | hERG current change (%, negative = inhibition) at 10uM
O=C(CSc1nc(-c2ccc(F)cc2)cc(C(F)(F)F)n1)NCc1ccco1 | 10.2%
O=C(COc1ccc(Cl)cc1)N1CCN(Cc2ccccc2)CC1 | -32.9%
COc1ccc(OCC(=O)N2CCN(Cc3ccc(SC)cc3)CC2)cc1.O=C(O)C(=O)O | -50.9%
CCC1CSC(Nc2ccc(C(=O)/C=C/c3ccc(OC)c(OC)c3)cc2)=N1 (centres unmarked) | -52.4%
O=C(CC12CC3CC(CC(C3)C1)C2)N1CCOCC1 | -1.47%
O=C(C[n+]1cc(-c2ccc(F)cc2)n2c1CCC2)Nc1nc(-c2ccccc2)cs1.[Cl-] | -11.1%
CC1C(=O)CC(c2ccc([N+](=O)[O-])cc2)NC1c1ccc([N+](=O)[O-])cc1.Cl (centres unmarked) | -69.7%
CC1(C)CC(=O)C2=C(C1)Nc1ccccc1N=C2.Cl | -8.52%
Cn1c(=O)c2ccccc2n(CC(=O)NC2CCCC2)c1=O | 9.82%
O=C(CN1CCC(NC(=O)Nc2ccccc2)CC1)Nc1ccc([N+](=O)[O-])cc1 | -64.4%
CC(Nc1ccc(Cl)cc1)C(=O)NN (centres unmarked) | -5.86%
Cc1oc(CC(C)C)cc1C(=O)Nc1cccc2ccccc12 | -58.8%
Cc1ccc(-n2nc3c(=O)n(CC(=O)NCc4cccs4)nc(C)c3c2C)cc1 | -20.1%
Cc1ccc(N/C(N)=N/c2nc(C)cc(C)n2)cc1 | -68.7%
O=C(c1ccco1)N1CCN(C(c2ccc(Cl)cc2)c2nnnn2CC2CCCO2)CC1 (centres unmarked) | -22.1%
Cc1nn(C)c(Cl)c1CN1CCCC(C(=O)Nc2cccc(-n3cccn3)c2)C1 (centres unmarked) | -50.2%
CC1CCN(c2ccc3nnc(CCC(=O)NC(C)C)n3n2)CC1 | 2.67%
Cc1cc(C(=O)NN=C2CCCCCCC2)c2ccccc2n1 | 5.42%
COC(=O)c1cccc(N2C(=O)c3ccccc3S2(=O)=O)c1 | -9.36%
CC(=O)C1=C(O)C(=O)N(Cc2cccnc2)C1c1ccc(C(C)C)cc1 (centres unmarked) | 17.1%
O=S(=O)(NCC(c1cccnc1)N1CCOCC1)c1ccc(Cl)cc1 (centres unmarked) | 4.89%

Compound | hERG current change (%, negative = inhibition) at 10uM
COc1ccc(-c2ccc(SCC(=O)NCc3ccco3)nn2)cc1 | -8.73%
CCOC(=O)N/N=C(\C)c1ccc(Oc2ncccn2)cc1 | 17.1%
O=C(COC(=O)c1ncc(Cl)c(Cl)c1Cl)NCc1ccccc1 | 2.42%
Cc1nc2nc(COc3ccccc3)[nH]n2c(=O)c1Cc1ccccc1 | 0.308%
Fc1ccccc1NC(=S)N(CCN1CCCCC1)Cc1ccco1 | -51.2%
O=C(COC(=O)CNC(=O)c1ccccc1F)Nc1ccc2[nH]c(=O)[nH]c2c1 | 10.2%
O=C(N/N=C/c1ccc(-c2cccc([N+](=O)[O-])c2)o1)c1ccc([N+](=O)[O-])cc1 | -40%
CC(NC(=O)c1ccccc1OC(F)F)c1ccc(-n2ccnc2)cc1 (centres unmarked) | -55%
CS(=O)(=O)Nc1ccc(C2=NN(C(=O)C3CCCCC3)C(c3cccs3)C2)cc1 (centres unmarked) | -22.8%
COc1ccc(C(=O)N/C(=C\c2ccc3c(c2)OCO3)C(=O)NCCc2nc3ccccc3[nH]2)cc1 | -39.4%
CN(C)c1ccc(CNn2cnnc2SCC(=O)NC(C)(C)C)cc1 | 23.4%
Cc1oc(-c2ccccc2F)nc1CSCC(=O)NC1CC1 | 3.12%
CC(=O)Nc1ccc(SC[C@H](Cc2ccccc2)N2CCN(CC(C)C)CCC2=O)cc1 | -44.2%
CCN(CC1CCCN(CCc2cccc(OC)c2)C1)C(=O)c1ccoc1 (centres unmarked) | -70.7%
CCC(Sc1nccn1C)C(=O)Nc1ccc(Cl)cn1 (centres unmarked) | 5.78%
COc1cccc(-c2cccc(NC(=O)C3CCN(Cc4ccc(C)o4)CC3)c2)c1 | -39.4%
COCCCNC(=O)CNC(=S)N(Cc1ccccc1)Cc1cccnc1 | -9.77%
CCOC(=O)Nc1ccc2c(c1)Sc1ccccc1N2C(=O)CCN1CCOCC1 | -17.6%
CC(=O)c1ccn(S(=O)(=O)c2ccc(Cl)cc2)c1 | 6.57%
O=C(CN1C(=O)c2cccc3cccc(c23)C1=O)N1CCCCCC1 | 9.58%
Cc1ccc(C(=O)NCCNS(=O)(=O)c2ccccc2)cn1 | 12.7%

Compound | hERG current change (%, negative = inhibition) at 10uM
COc1cccc(CN2CCN(c3cccc(C(F)(F)F)c3)CC2)c1OC | -23.9%
COC(=O)c1ccc(COC(=O)C(CCSC)NC(=O)COc2ccccc2)cc1 (centres unmarked) | -9.2%
Cc1ccc(OCCN2CCN(CC(O)Cn3c4ccccc4c4ccccc43)CC2)cc1.O=C(O)C(=O)O (centres unmarked) | -25.1%
O=C1CCCN1CC(O)CS(=O)(=O)c1ccc(Cl)cc1 (centres unmarked) | 16.7%
COC(=O)c1ccc(/C=C(/NC(=O)c2ccccc2)C(=O)N2CCOCC2)cc1 | -9.15%
O=C1NC(=S)NC(=O)C12C(c1ccc(F)cc1)NC(=S)NC2c1ccc(F)cc1 (centres unmarked) | -4.14%
OCCC1CN(Cc2cc3c(cc2Cl)OCO3)CCN1C1CCCC1 (centres unmarked) | -50.8%
Cc1ccc(C(=O)N2CCN(c3ccccc3)CC2)cc1C | 4.41%
COc1ccc(C(=O)CSc2nnc(-c3cccs3)n2-c2ccccc2)cc1 | 4.83%
O=C(N/N=C1/SCC(=O)N1Cc1ccco1)c1ccccc1F | 20.1%
COc1ccc(CNCCc2ccc3c(c2)OCO3)c(OC)c1OC.O=C(O)C(=O)O | -29.9%
CCCc1nc2ccc(NC(=O)c3cccs3)cc2c(=O)n1Cc1ccccc1Cl | 1.8%
COc1ccc(CN2CCN(Cc3ccc(C)cc3)C(CCO)C2)cc1OC (centres unmarked) | -54.3%
O=C(C1CCN(S(=O)(=O)c2ccc(Br)s2)CC1)N1CCN(c2ccccc2)CC1 | -10.5%
COC(=O)c1ccc(CN2CCC(CO)(Cc3cccc(OC)c3)CC2)cc1 | -66.1%
O=C(c1cccc(F)c1)N1CCN(Cc2ccco2)CC1 | 4.78%
CCN1CCN(C(=O)c2ccccc2N(C)S(=O)(=O)c2ccc(C)cc2)CC1 | 2.03%
Cc1ccc(S(=O)(=O)NC2=C(N3CCN(Cc4ccccc4)CC3)C(=O)c3ccccc3C2=O)cc1 | -16.5%
Cc1ccc(S(=O)(=O)N2CCN(C(=O)c3ccc(Br)o3)CC2)c(C)c1 | -55%
Cc1ccc(-n2c3c(cc(C(=O)NCC(=O)c4ccccc4)c2=O)C(=O)CCC3)cc1 | 10.2%
CC1CC(C)CN(C(=O)Cn2c(=O)oc3cc(S(=O)(=O)N4CCCC4)ccc32)C1 (centres unmarked) | -3.39%

Compound | hERG current change (%, negative = inhibition) at 10uM
CN(CC(=O)Nc1ccc(S(=O)(=O)N2CCCC2)cc1)Cc1ccc(Cl)cc1Cl | 10.8%
COc1ccc(C(=O)/C=C/Nc2cc(C)on2)c(OC)c1 | -6.33%
COc1cc(/C=N/n2cnnc2)ccc1OC(=O)c1ccncc1 | 8%
O=C(CCc1ccccc1)NCC(=O)N/N=C/c1ccc(O)cc1O | -8.41%
COC(=O)C1=C(C)N(CCc2ccc(OC)c(OC)c2)C(=O)C1 | 18.5%
COc1cccc(-n2cnc3c(sc4nc(N5CCOCC5)c5c(c43)CCCC5)c2=O)c1 | 5.92%
O=C(c1ccccc1)N(Cc1cccc(Br)c1)C1CCS(=O)(=O)C1 (centres unmarked) | -7.59%
COc1ccc(C(=O)OC2CCCCC2CN(C)C)cc1.Cl (centres unmarked) | 14.1%
O=C(N/N=C/c1ccncc1)c1ccc(NS(=O)(=O)c2cccs2)cc1 | 8.88%
COc1ccc(S(=O)(=O)NCc2cccs2)cc1 | 2.67%
O=C(COc1ccc([N+](=O)[O-])cc1)N(C1CCCCC1)C1CCS(=O)(=O)C1 (centres unmarked) | -37%
C=CCc1cc(Cl)ccc1OCCCNC(C)C.O=C(O)C(=O)O | -40.1%
O=C(c1ccco1)N1CCCSC1=Nc1ccccc1 | 12%
CC(C)OP(=O)(c1ccccc1)c1ccccc1 | -3.71%
COc1cc(NS(=O)(=O)c2ccc(NC(=O)c3ccc(C)o3)cc2)nc(OC)n1 | -9.23%
CC(Nc1cc(C)cc(C)c1)=[N+](C)CCNS(=O)(=O)c1ccc(Cl)cc1.[I-] | -48.5%
COC(=O)N[C@H](CC(C)=O)c1cccc(C(F)(F)F)c1 | 19.5%
CC(CN1CCCCC1)c1ccccc1.O=C(O)C(=O)O (centres unmarked) | 13.1%
Cc1cccn2c(=O)c3cc(C(=O)NCc4ccc(F)cc4)c(=N)n(CC4CCCO4)c3nc12 (centres unmarked) | -74%
Cc1ccccc1-c1nnc(CN2CCC(C)CC2)o1.Cl | -6.6%
